From PubChem BioAssay (Tox21) come the findings set out here.

Records with an inconclusive call do not appear. Active and inactive are the calls of the source. Calls come from the whole dose curve.
% is set by controls: 0 for no effect and ±100 for the full control effect.

Beta-2 adrenergic receptor (Homo sapiens), sequence (P07550 whole entry, looked up): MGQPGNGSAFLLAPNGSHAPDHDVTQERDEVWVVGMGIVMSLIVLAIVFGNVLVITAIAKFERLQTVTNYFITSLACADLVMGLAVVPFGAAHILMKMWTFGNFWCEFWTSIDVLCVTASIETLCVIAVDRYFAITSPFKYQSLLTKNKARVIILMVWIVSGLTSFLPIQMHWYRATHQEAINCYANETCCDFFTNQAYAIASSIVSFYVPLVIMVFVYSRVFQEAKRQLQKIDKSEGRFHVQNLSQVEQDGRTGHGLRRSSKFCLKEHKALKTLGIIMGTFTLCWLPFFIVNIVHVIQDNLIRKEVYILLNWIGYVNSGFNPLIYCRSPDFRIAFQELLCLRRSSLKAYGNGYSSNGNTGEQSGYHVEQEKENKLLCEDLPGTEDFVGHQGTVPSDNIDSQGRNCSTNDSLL

The target of the assay is Beta-2 adrenergic receptor (Homo sapiens) (UniProt P07550). Description: Adrenergic beta2 receptor (ADRB2) small molecule agonists, cell-based qHTS assay (AID 1963593). The settings on record: CHO-ADRB2 cells, cAMP HTRF, 30 min; series mostly up to 42.5 µM; activation: at the top concentration. An excerpt:
National Center for Advancing Translational Sciences [NCATS]
Division of Preclinical Innovation [DPI]
U.S. Environmental Protection Agency [EPA]
National Institutes of Environmental Health Sciences [NIEHS]
National Toxicology Program [NTP]
U.S. Food and Drug Administration [FDA]
Beta adrenergic receptors (Beta-ARs) belong to the G-protein coupled receptor (GPCR) superfamily, includes three subtypes - beta1, beta2, and beta3. Beta1-AR is the predominant receptor subtype expressed in the heart, and beta2-AR is expressed in the kidney, lung, blood vessel and in the heart, and beta3 is found in the adipocytes. Beta1 and 2 ARs couple to Gs protein and elevate cyclic adenosine mono phosphate (cAMP), which activates protein kinase A and leads to the downstream signaling responsible for the physiological actions. Beta-AR agonists or antagonists are the most prescribed therapeutic agents for heart failure and asthma, and these were one of the first target receptors for the rational drug design. Tox21 10K compound library was screened using the cAMP-Gs dynamic assay (Cisbio Bioassays, Shelton, CT) to identify agonists/antagonists of the Gs-coupled human adrenergic, beta2 receptor (ADRB2) in the CHO-ADRB2 cell line (Codex BioSolutions, Inc. Gaithersburg, MD), which stably over-expresses ADRB2. The principle of cAMP-Gs dynamic assay is based on HTRF technology, which facilitates the fluorescence resonance energy transfer (FRET) between donor Europium cryptate and acceptor d2-labeled cAMP. The cAMP generated within cells competes with the red acceptor, d2-labled cAMP, for binding to the monoclonal anti-cAMP-cryptate (Europium donor). An increase in intracellular cAMP leads to the disruption of FRET signal, and the signal is inversely proportional to the cAMP concentration. Isoproterenol HCl (Sigma-Aldrich, St. Louis, MO) was used as a positive control in the screening.
Tox21 Assay Protocol Summary:
CHO-ADRB2 cells were dispensed at 1,000/well in 4uL assay medium into white/solid 1536-well plates (Greiner Bio-One North America Inc., Monroe, NC) using a Multidrop Combi dispenser (ThermoFisher Scientific, Waltham, MA). The assay plates were incubated at 37C and 5% CO2 for an overnight (18-20hr). Then positive control and test compounds dissolved in DMSO were transferred to the assay plates at 23nL using a Pintool station (Wako, San Diego, CA). Following the compound and positive control transfer, 1uL stimulation mix containing 100uM IBMX and 25uM Ro-20-1724 was added to each well of the assay plates using BioRAPTR Flying Reagent Dispenser (FRD, Beckman Coulter, Brea, CA). The assay plates were incubated at room temperature for 0.5hr. Then 2.5ul each d2-labled cAMP and anti-cAMP-cryptate solutions were added separately to each well of the assay plates using an FRD and the assay plates were incubated at room temperature for 1hr.
On to `NNc1nnc(NN)c2ccccc12`, for which the “activation” value is 1.21% (inactive).

As to `CCOC(=O)OCC/C(SC(=O)OCC)=C(\C)N(C=O)Cc1cnc(C)nc1N`, the “activation” value is 4.04% (inactive).

For `CO[Si](OC)(OC)OC`, the “activation” value was -4.01% [at 92.4 µM] (inactive).

Consider `CCOC(=O)CCC(=O)OCC`, for which the “activation” value is 0.166% [at 92.4 µM] (inactive).

As to `CO[Si](CCCn1c(=O)n(CCC[Si](OC)(OC)OC)c(=O)n(CCC[Si](OC)(OC)OC)c1=O)(OC)OC`, the “activation” value is -3.5% (inactive).

`NCCCNCCSP(=O)(O)O`: the activation is -33.3% [at 8.39 µM] (inactive).

On to `Nc1ccc(S(=O)(=O)NCc2ccccc2)cc1`, for which the “activation” value was 27.2% (inactive).

Regarding `COCCO`, the “activation” value is -2.36% [at 92.4 µM] (inactive).

With `Cc1cccc(CN2CCN(C(c3ccccc3)c3ccc(Cl)cc3)CC2)c1` (stereo not given), the “activation” value is -29.7% (inactive).

Take `CC(C)c1ccc(C(=O)N=C(N)N)cc1S(C)(=O)=O`: the “activation” value was -7.89% (inactive).

On to `CC(C)(O)c1coc(S(=O)(=O)NC(=O)Nc2c3c(cc4c2CCC4)CCC3)c1`, for which the “activation” value was 7.12% [at 92.4 µM] (inactive).

Take `COC(=O)C1=C(C)NC(C)=C(C(=O)OCCN2CCN(C(c3ccccc3)c3ccccc3)CC2)C1c1cccc([N+](=O)[O-])c1` (stereo not given): the “activation” value was -18.9% (inactive).

As for `NS(=O)(=O)c1cc(-c2nn[nH]n2)c(NCc2cccs2)cc1Cl`, the “activation” value was -3.66% (inactive).

In the case of `CCCCC(CC)COC(=O)COc1ccc(Cl)cc1Cl` (stereo not given), the “activation” value was 27.3% [at 92.4 µM] (inactive).

Consider `NC(=O)CC[C@@H]1NC(=O)[C@H](Cc2ccccc2)NC(=O)[C@H](Cc2ccc(O)cc2)NC(=O)CCSSC[C@@H](C(=O)N2CCC[C@H]2C(=O)N[C@@H](CCCN=C(N)N)C(=O)NCC(N)=O)NC(=O)[C@H](CC(N)=O)NC1=O`, for which the “activation” value is 19.4% (inactive).

With `C=CCN1CCc2nc(N)sc2CC1`, the “activation” value is 19.2% (inactive).

As for `COC(=O)C(C)O` (stereo not given), the “activation” value was 18% [at 92.4 µM] (inactive).

On to `CCN(CCO)CCCC(C)Nc1ccnc2cc(Cl)ccc12` (stereo not given), for which the activation was 0.519% [at 8.39 µM] (inactive).

For `Cc1ccc2oc(CN(Cc3ccccc3)C(=O)Nc3c(F)cc(F)cc3F)c(-c3ccc(Cl)cc3)c2c1`, the “activation” value was 6.23% [at 92.4 µM] (inactive).

Consider `C=CCSSCCC`, for which the “activation” value was 5.06% [at 92.4 µM] (inactive).

Consider `Cc1ccc(C(=O)c2ccccc2)cc1`, for which the “activation” value is -25.6% [at 92.4 µM] (inactive).

Regarding `O=C(CCCCCCCCC#CI)Oc1ccccc1`, the “activation” value was 7.72% (inactive).

As for `Cc1cc(C(C)(C)C)c(O)c(C)c1Cn1c(=O)n(Cc2c(C)cc(C(C)(C)C)c(O)c2C)c(=O)n(Cc2c(C)cc(C(C)(C)C)c(O)c2C)c1=O`, the “activation” value is -18.3% [at 92.4 µM] (inactive).

As for `OCC(O)[C@@H](O)[C@H](O)[C@H](O)CO[C@H]1O[C@H](CO)[C@@H](O)[C@H](O)[C@H]1O` (stereo not given in full), the “activation” value is -2.56% [at 92.4 µM] (inactive).

Consider `CC(C)(C)c1n[nH]c(=S)n(N)c1=O`, for which the “activation” value is 0.56% [at 92.4 µM] (inactive).

As to `C=CC(=C)CC/C=C(\C)CCC=C(C)C`, the “activation” value is -16.2% [at 19 µM] (inactive).

Turning to `CN(C)C/C=C(/c1ccc(Br)cc1)c1cccnc1`, the “activation” value was -31.6% (inactive).

Consider `O=C(O)c1cccc(C(=O)O)c1C(=O)O`, for which the “activation” value is -8.27% [at 92.4 µM] (inactive).

As to `Nc1c(Cl)cc(Cl)cc1Cl`, the “activation” value was 4.34% [at 92.4 µM] (inactive).

Regarding `CCOC(=O)c1ccc(NC(=O)CN2CCCCC2)cc1`, the “activation” value was -1.46% (inactive).

With `CN1Cc2cc(C(=O)N3CCC(C4CCNCC4)CC3)ccc2N[C@@H](CC(=O)O)C1=O`, the “activation” value was -0.913% (inactive).

For `CC1(C)S[C@@H]2[C@H](NC(=O)C(c3ccccc3)S(=O)(=O)O)C(=O)N2[C@H]1C(=O)O` (stereo not given in full), the “activation” value is 19% (inactive).

As to `N=C1N=C(N)c2ccccc21`, the “activation” value is 31.5% [at 92.4 µM] (inactive).

Turning to `CC(C)c1ccc2oc3nc(N)c(C(=O)O)cc3c(=O)c2c1`, the “activation” value was -0.609% (inactive).

Consider `Nc1ccc(Cl)c([N+](=O)[O-])c1`, for which the “activation” value is -5.12% [at 92.4 µM] (inactive).

With `CCCCCC[C@@H](CCC)C(=O)O`, the “activation” value is 4.6% (inactive).

For the molecule `CC(C)CCCCCCc1ccc(OCCOCCO)cc1`, the “activation” value is 2.11% [at 92.4 µM] (inactive).

Consider `CC(C(=O)O)c1ccc(C(=O)c2ccccc2)s1` (stereo not given), for which the “activation” value was 5.98% (inactive).

For `CC(=O)OC1CCCCC1C(C)(C)C` (stereo not given), the “activation” value was 13.8% [at 92.4 µM] (inactive).

Regarding `O=c1[nH]sc2cc(Cl)ccc12`, the “activation” value is 15.9% (inactive).
